# Measurements published in PubChem BioAssay.
# Target: Torsin-1A (Homo sapiens) (UniProt O14656)
# Assay: TOR1A wild-type binding on microarray – cell lysate, small-molecule microarray, lysate, 635/667 nm, primary screen (AID 1149)
# Conditions: COS7 hTOR1A-WT lysate, 635 nm fluorescence, higher = more signal
# Chain of Torsin-1A (Homo sapiens) (O14656 whole entry, looked up): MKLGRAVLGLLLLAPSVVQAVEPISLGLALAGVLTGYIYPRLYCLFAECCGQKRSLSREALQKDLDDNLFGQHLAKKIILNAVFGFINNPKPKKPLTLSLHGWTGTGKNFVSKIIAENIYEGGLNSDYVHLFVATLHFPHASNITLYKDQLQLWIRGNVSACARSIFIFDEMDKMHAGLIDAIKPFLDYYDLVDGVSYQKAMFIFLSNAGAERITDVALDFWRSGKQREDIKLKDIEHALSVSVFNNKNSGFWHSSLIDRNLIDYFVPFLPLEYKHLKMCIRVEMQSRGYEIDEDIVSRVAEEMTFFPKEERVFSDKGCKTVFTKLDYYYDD
row,Structure (SMILES),composite z-score
1,CO[C@H]1COC(=O)[C@H](CCSC)NC(=O)CC=C[C@@H](C)[C@H](OC)COC(=O)[C@@H](OCc2ccccc2)C=C[C@@H]1C,1.78
2,COc1ccc(OC[C@H]2CN3[C@@H](CC[C@@H](C)[C@@H]3c3ccc(Br)cc3)C(=O)O2)cc1,0.357
3,COc1ccc(O[C@H]2C=C[C@@H](c3ccccc3)O[C@@H]2CO)cc1,0.139

# Target: Torsin-1A (Homo sapiens) (UniProt O14656)
# Assay: torsin A mutant lysate binding on microarrays – cell lysate, small-molecule microarray, COS7 lysate, 635/667 nm fluorescence, primary screen (AID 1150);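 note: score pools 667 nm emission and signal to noise measuring lysate protein binding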
# Conditions: COS7 hTOR1A mutant lysate, 635 nm fluorescence, higher = more signal
row,Structure (SMILES),composite z-score
1,CC(=O)OC[C@H]1O[C@@H](ON=C(C)C)[C@H](OC(C)=O)[C@@H](OC(C)=O)[C@@H]1OC(C)=O,0.188
2,CC(C)=CCCC(C)=CCON=C1[C@H]2CCn3c(=O)n(-c4ccccc4)c(=O)n3[C@H]2[C@H](O)[C@@H]2O[C@H]12,0.413
3,COC(=O)CC=C[C@@H](C)[C@@H](C=NOC[C@@H](C)[C@H](OCc1ccccc1)C(C)C)OC,-0.0103
4,CCOC(=O)CCN1C(=O)[C@H]2[C@H]3[C@H](O)[C@H](O)CC(=NO[C@@H]4O[C@H](CO)[C@@H](O)[C@H](O)[C@H]4O)[C@@H]3CC[C@H]2C1=O,1.12
5,COC(=O)[C@H](C)NC(=O)CCC1CC(OC(=O)NCc2ccc3c(c2)OCO3)CC2(CCCC(COC(=O)NCCc3ccc(Cl)cc3)O2)O1 (some centres undefined),0.193
6,CC(CCN1CCCc2nc(C)c(C)cc21)=NOC[C@@H](O)COCc1ccco1,4.29
7,CC(CCN1CCCCc2nc(C)c(C)cc21)=NO[C@@H](C)c1cc(-c2c(C)cc(C)cc2C)no1,-0.956
8,C[C@H]1CC[C@@H](C(=O)O)N[C@@H]1c1ccc(C#Cc2ccccc2)cc1,0.439
9,COc1ccc(O[C@H]2C=C[C@@H](c3ccccc3)O[C@@H]2COC(=O)NCc2cccc3ccccc23)cc1,0.225
10,CC(C)CON=C1C[C@@H](O)[C@@H](O)[C@@H]2[C@@H]3C(=O)N(C(C)(C)C)C(=O)[C@@H]3CC[C@@H]12,3.23
11,CC(C)CON=C1[C@H]2CCn3c(=O)n(C)c(=O)n3[C@H]2[C@H](O)[C@@H]2O[C@H]12,-0.0543
12,CCOC(=O)CCN1C(=O)[C@H]2[C@H]3[C@H](O)[C@H](O)CC(=O)[C@@H]3CC[C@H]2C1=O,0.5
13,CC1(C)O[C@H]2OC([C@H](O)CON3C(=O)c4ccccc4C3=O)[C@H](O)[C@H]2O1 (some centres undefined),0.129
14,COc1cccc([C@H](O)Cn2cc(-c3ccc(CON=C(C)C)cc3)nn2)c1,0.271
15,COCC#Cc1ccc([C@@H]2N[C@H](C(=O)O)CC[C@H]2C)cc1,0.0923
16,O=C1C[C@H](c2ccccc2)[C@H](c2ccc(Br)cc2)O1,-0.022
17,CCCNC(=O)OC[C@H]1O[C@H](CCON=C[C@@H](NS(=O)(=O)c2ccc(C)cc2)[C@H](C)C=CCC(=O)OC)C=C[C@@H]1Oc1ccc(OC)cc1,0.488
18,CCOC(=O)[C@H](Cc1ccccc1)NC(=O)CCC1CC(OC(=O)NCCc2ccc(F)cc2)CC2(CCCC(COC(=O)NCCOc3ccccc3)O2)O1 (some centres undefined),1.11

row,Structure (SMILES),composite z-score
1,C=CC[C@@H]1C=C[C@H](Oc2ccc(C)cc2)[C@@H](COC(=O)NCc2cccc3ccccc23)O1,-0.0604
2,O=C1C2=CC[C@H]3C(=O)N(C[C@@H]4CCCO4)C(=O)[C@H]3[C@H]2[C@H](O)[C@@H]2O[C@H]12,0.511
3,CSCC[C@@H]1NC(=O)CC=C[C@@H](C)COC(=O)[C@H](C)COC1=O,3.77
4,COC(=O)[C@H](Cc1ccccc1)NC(=O)[C@@H](C)CO,0.0866
5,O=C1[C@H]2[C@H]3[C@H](O)[C@H](O)CC(=NOCc4ccccc4)[C@@H]3CC[C@H]2C(=O)N1c1cccc(Oc2ccccc2)c1,0.0495
6,CC(C)C(=O)N[C@H]1CCCN1C(=O)C=Cc1ccccc1,0.231
7,CCN1C(=O)[C@H]2[C@H]3[C@H](O)[C@H](O)CC(=NOCC(C)C)[C@H]3CC[C@H]2C1=O,0.303
8,C#CCCCON=C1[C@H]2CCn3c(=O)n(Cc4cc5c(cc4Cl)OCO5)c(=O)n3[C@H]2[C@H](O)[C@@H]2O[C@H]12,0.248
9,COC(=O)[C@H](C)NC(=O)CCC1CC(OC(=O)NCc2cccc3ccccc23)CC2(CCCC(COC(=O)NCCOc3ccccc3)O2)O1 (some centres undefined),-0.13
10,CO[C@H]1COC(=O)CC=C[C@@H](C)COC(=O)[C@H]2CCCN2C(=O)CC=C[C@H]1C,2.95
11,O=C1C[C@@H](O)[C@@H](O)[C@@H]2[C@@H]3C(=O)N(C4CCCCC4)C(=O)[C@@H]3CC[C@@H]12,0.311
12,CN1CCc2nc(-c3ccccc3)c(-c3ccccc3)cc2C1,0.539
13,CC(CCC(=O)OC[C@H]1O[C@H](C#Cc2ccccc2)C=C[C@@H]1Oc1ccc(C)cc1)=NOC(C)CN1CCCCc2nc(C)c(C)cc21 (some centres undefined),-0.269
14,CO[C@@H]1C=CCC(=O)N[C@@H](C)C(=O)OC[C@@H](OC)[C@H](C)C=CCC(=O)OC[C@H]1C,2.21
15,CO[C@@H]1[C@H](O)CO[C@H]1C=Cc1ccccc1,0.0143
16,CO[C@H]1COC(=O)[C@H](CCSC)NC(=O)CC=C[C@@H](C)[C@H](OC)COC(=O)[C@@H](OCc2ccccc2)C=C[C@@H]1C,0.732
17,COc1ccc(OC[C@H]2CN3[C@@H](CC[C@@H](C)[C@@H]3c3ccc(Br)cc3)C(=O)O2)cc1,0.28
18,COc1ccc(O[C@H]2C=C[C@@H](c3ccccc3)O[C@@H]2CO)cc1,0.153
